# FMDV inh: foot and mouth disease virus antiviral activity; FMDV antiviral cell-based qHTS; Potency, µM (top dose mostly 57.9 µM), for the others: at the top dose activity change, negative = inhibition, actives largely listed as inhibitors; actives 1.2% (n = 410,000); AID 1159524; calls by dose curve; tested in HEK293T cells; also: read-out not given here; potency is read from the fitted curve at half-maximal effect; nearly all actives have a fitted effect of over 45% in size
# Vaccinia mCherry: inhibitors of vaccinia virus infection (mCherry reporter signal); Vaccinia virus mCherry reporter infection, fluorescence; Potency, µM (highest dose often 36.5 µM), without a hit: at the highest dose activity change, negative = inhibition, usual class: inhibitors; actives 0.63% (n = 310,000); calls by dose curve; tested in A549 cells; also: potency is read from the fitted curve at half-maximal effect; nearly all actives have a fitted effect of over 35% in size
# HCMV antiviral: human cytomegalovirus inhibition; HFF cells, HCMV-luciferase reporter, 72 h; stronger effect = lower value; activity change, negative = inhibition, % at 57.5 µM; actives 4.5% (n = 410,000); in the data active = activity change below about -60%; inconclusive = no clear call, values can overlap the other calls; inactive = above about -39%
#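 Two compound doses tested in HFFs infected with HCMV-luciferase, MOI 1 PFU/cell, 72 h at 37C. Lysate luminescence read with OneGlo; data normalized against buffer-only and 10uM Salinomycin inhibitor controls.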
# VACV Venus inh: inhibitors of vaccinia virus (Venus reporter); Vaccinia virus Venus reporter expression, fluorescence; Potency, µM (top dose mostly 36.5 µM), for inactives: at the top dose activity change, negative = inhibition, hits mostly inhibitors; actives 0.46% (n = 330,000); calls by dose curve; tested in A549 cells; also: potency is read from the fitted curve at half-maximal effect; nearly all actives have a fitted effect of over 30% in size
# HCV inh: blocks hepatitis C virus. Huh7.5.1 HCVcc-Cre infection, luciferase reporter, 44 h. Potency, µM (titrated, usually from 41.8 µM), without a hit: top-dose activity change, negative = inhibition, usual class: inhibitors. actives 3.4% (n = 340,000). AID 651820; also: potency is read from the fitted curve at half-maximal effect
#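 Compounds are dispensed onto cells plated 4 h earlier at 1,000 per well, with HCVcc-Cre virus (about 0.5 moi) added next. Following 44 h of culture, luminescent signal is measured for 15 sec after 15 min with substrate at room temperature.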
# Giardia FBPA inh: Giardia lamblia aldolase inhibition | actives 0.71% (n = 290,000) | Potency, µM (titrated, usually from 59.6 µM), inactives show at the highest dose activity, negative = inhibition, most hits filed as inhibitors | purified Giardia FBPA | AID 2451 | A8B2U2; also: potency is read from the fitted curve at half-maximal effect; nearly all actives have a fitted effect of over 55% in size
# Target sequence (A8B2U2 whole entry, looked up): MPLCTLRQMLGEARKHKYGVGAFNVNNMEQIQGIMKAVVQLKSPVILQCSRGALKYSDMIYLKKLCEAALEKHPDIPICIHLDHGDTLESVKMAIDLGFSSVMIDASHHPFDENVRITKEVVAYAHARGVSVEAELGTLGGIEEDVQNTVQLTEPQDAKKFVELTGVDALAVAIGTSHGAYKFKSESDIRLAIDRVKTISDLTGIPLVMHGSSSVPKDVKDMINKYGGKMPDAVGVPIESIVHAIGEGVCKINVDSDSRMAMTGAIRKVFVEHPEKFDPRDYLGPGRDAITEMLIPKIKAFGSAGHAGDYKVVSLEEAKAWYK
#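 Giardia FBPA (40 nM reagent) was preincubated 10 min at RT with compound (up to 57.5 uM final), then substrate plus GAPDH/TPI/NAD/arsenate coupling system with diaphorase/resazurin was added; resorufin fluorescence (525/598 nm) was read after 20 min.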
# The depositor's hits bear a star; i = inactive; ? = inconclusive; . = not tested or not shown; [ ] = another dose, or the depositor's remark. Only some compounds are listed: those with a hit (about 7.5% of all), similar ones and a draw of the others. Unless noted, calls follow the shape of the dose curve; as a rule, active = well fitted curve in the direction sought with a large enough effect; inconclusive = small, poorly fitted or top-dose-only effect, or another doubt; inactive = no such curve, though single readings can be large; an effect the other way counts as inactive or inconclusive. % is scaled to controls: 0 for no effect and ±100 for the full control effect.
SMILES,FMDV inh,Vaccinia mCherry,HCMV antiviral,VACV Venus inh,HCV inh,Giardia FBPA inh
O=C(c1ccc(Br)cc1)c1cc([N+](=O)[O-])ccc1N1CCCCC1,-27.5%,.,-91.1*,.,?,.
CNc1ccc(Br)cc(C(=O)/C=C/c2ccc(OC)cc2OC)c1=O,?,-27.9%,-65.9*,-4.4%,-27.8%,?
Cc1cccc(NC(=S)NC2CCN(Cc3ccccc3)CC2)c1C,?,i,-38.2,-18.6%,-14.8%,2.1%
COc1ccc(-c2nc(CS(=O)(=O)CC(=O)NCCCc3ccccc3)c(C)o2)cc1,-13.1%,.,-18.4,.,?,-15.8%
CC1Cc2ccccc2N1C(=O)CSc1nncs1 (stereo not given),-6.3%,-17.6%,-23.2,-4.5%,-8.0%,.
Cc1ccc(-c2cc(C3C4C=CCCC4(C)C(=O)N3Cc3ccccc3)ccc2F)cc1 (stereo not given),.,.,.,.,.,0.9%
COc1cc(/C=C2\SC(=O)N(Cc3ccc(Cl)cc3)C2=O)cc([N+](=O)[O-])c1O,?,-3.0%,-23.4,2.1%,-17.5%,-6.4%
Cc1noc(C)c1-c1ccc2ncnc(NCc3cccs3)c2c1,2.0%,.,.,.,.,-3.7%
CN(C)CCNC(=O)c1cccc2nc3c(ccc4ccccc43)nc12,-23.5%,?,-96.4*,11.2µM*,7.94µM*,.
COc1ccc(-c2nn(-c3ccccc3)cc2C(=O)NC(=S)NNC(=O)c2ccncc2)cc1,0.0%,.,-91.7*,.,-22.0%,10.2%
CN1CCN(C2=Cc3ccccc3Sc3cc(F)c(Cl)cc32)CC1,?,?,-0.3,?,12.6µM*,-4.7%
C/C=C/C(=O)OCC(=O)Nc1cc(OC)c([N+](=O)[O-])cc1C,-19.1%,5.62µM*,-13.7,7.94µM*,-9.3%,-5.6%
Nc1ncnc2c1ncn2COC(CO)CO,.,0.2%,.,3.0%,.,.
CN1C[C@@H]2[C@@H]3C(=O)N(Cc4ccccc4)C(=O)[C@@H]3[C@](C)(C1=O)N2C(=O)c1ccc(Br)cc1,-13.5%,-17.7%,0.6,-6.1%,19.2%,.
CCCCNC(=O)NNC(=O)c1cc(C)on1,-14.6%,i,-9.3,-2.7%,2.3%,8.6%
Cc1ccc(Cl)cc1N1CCN(C(=O)C2(S(=O)(=O)c3ccc(Cl)cc3)CC2)CC1,?,-26.5%,30.8,-29.3%,14.1µM*,-3.0%
COc1ccc(C=C2c3ccccc3C(=O)c3ccccc32)c(OC)c1,.,.,-88.4*,.,.,-8.2%
O=[N+]([O-])c1cccc(-c2ccc(/C=N/Nc3nc(N4CCCCC4)nc(N4CCCCC4)n3)o2)c1,-17.5%,-12.8%,-6.4,1.3%,11.2µM*,-1.0%
Cc1onc(-c2ccccc2)c1C(=O)OCC(=O)Nc1ccc(Cl)cc1,0.0%,.,5.8,.,10µM*,.
COC(=O)c1c(NC(=O)c2c(OC)cccc2OC)sc2c1C(C(=O)OC)CC2 (stereo not given),-8.7%,.,-64.9*,.,?,-7.1%
Cc1ccc2nc(SCC(=O)O)nc(C)c2c1,.,-12.4%,48.8,-11.8%,11.0%,-3.9%
Cc1ccc(N(CC(=O)Nc2cc(C)cc(C)c2)S(=O)(=O)c2c(C)noc2C)cc1,?,14.7%[7.34 µM],-85.4*,0.0%[7.34 µM],?,-7.6%
CCc1nn(C(CC)C(=O)NCc2cccc(OC)c2OC)c(=O)c2cc3occc3n12 (stereo not given),0.7%,.,?,.,?,10.1%
Cc1cnc(CNc2ccnc(-c3ccccc3Cl)n2)cn1,0.0%,-4.8%,.,-0.6%,.,-11.2%
COc1ccc2oc(C(=O)N3CCN(S(=O)(=O)c4cccc([N+](=O)[O-])c4)CC3)c(C)c2c1,-29.3%,?,-67.1*,0.9%,4.2%,.
SMILES,FMDV inh,Vaccinia mCherry,HCMV antiviral,VACV Venus inh,HCV inh,Giardia FBPA inh
S=C(Nc1ccc(Cl)cc1)NC1CC2CCC(C1)N2Cc1ccccc1 (stereo not given),-25.5%,-29.5%,?,-18.0%,?,3.4%
Cc1nonc1NC(=O)CSc1nc(C2CCCCC2)nc2ccccc12,?,.,-88.3*,.,?,-9.4%
CCc1nnc(SCc2nc(-c3ccc(OC)c(OC)c3)oc2C)c2cc3sc(C)cc3n12,-5.2%,i,-14.3,-1.7%,.,.
CN1CCN(C2=Cc3cc(Cl)ccc3Sc3cc(F)ccc32)CC1,?,?,-9.1,?,7.08µM*,?
O=C(C1=C[C@@H](c2ccc(C(F)(F)F)cc2)C[C@@H](OCc2ccc(CO)cc2)O1)N1CCN(Cc2ccc3c(c2)OCO3)CC1,?,-9.9%,5.0,?,?,-14.1%
CN(C)c1ccc(/C=C2/C(=N\O)C3CCN2CC3)cc1,9.1%,-25.7%,-98.2*,-20.0%,-13.5%,-8.7%
COc1cc(NC(=O)COC(=O)C=C(C)C)c(C)cc1[N+](=O)[O-],1.5%,-2.4%,-15.0,-6.9%,?,-13.2%
COc1ccc2c(c1)OC(C)CN(CC(=O)NCc1cn[nH]c1-c1ccc(F)cc1)C2 (stereo not given),-9.1%,-7.6%,.,8.4%,.,.
NC(=O)C1CCN(C(=O)C2(NC(=O)Nc3cccc(F)c3)CCCCC2)CC1,2.7%,-1.5%,3.0,-5.6%,11.2%,-3.4%
NS(=O)(=O)c1ccc(Nc2nc(-c3cccc([N+](=O)[O-])c3)cs2)cc1,?,?,?,-11.9%,25.1µM*,-6.2%
Cn1nnnc1Sc1ncnc2scc(-c3ccccc3Br)c12,?,.,-93.2*,.,.,.
Cc1cccc(C)c1NC(=O)Cn1nnc(C(=O)Nc2ccc(F)cc2F)c1N,-8.6%,.,-64.6*,.,-10.8%,-2.0%
COC(=O)c1ccc(CN2CCC3(CCC(CNC(=O)c4ccco4)O3)CC2)cc1 (stereo not given),2.9%,-1.5%,.,-18.7%,.,.
CN(C)C(=O)/C=C\c1cn(-c2ccccc2)nc1-c1ccc2c(c1)OCCO2,-5.5%,-16.5%,-84.9*,-16.9%,-28.5%,-15.5%
Cc1nc(Nc2ccc(S(N)(=O)=O)cc2)sc1C(=O)Nc1ccccc1,?,-28.9%,-68.9*,-11.9%,?,-2.0%
COc1ccc(/C=C/C(=O)c2ccccc2)c(OC)c1,11.4%,-2.0%,-10.7,-2.0%,-17.3%,-2.2%
CC1CN(C(=O)N2CCC(C(=O)NCc3cccs3)CC2)c2cc(Cl)ccc2O1 (stereo not given),-28.2%,-7.6%,-11.4,-14.6%,.,.

# Screening results: PubChem BioAssay, National Center for Advancing Translational Sciences (NCATS)
